According to PubChem BioAssay (NCATS):
Where “and” joins values, the source holds several entries; their conditions need not be identical. Identical values can stand only once. A number with no mark means an inactive call. Inconclusive results are not listed. Calls of active or inactive are those of the source. Unless noted, calls follow the shape of the dose curve; as a rule, active = well fitted curve in the direction sought with a large enough effect; inconclusive = small, poorly fitted or top-dose-only effect, or another doubt; inactive = no such curve, though single readings can be large; an effect the other way counts as inactive or inconclusive.

Tests used:
[1] = test system: OV90; experiment: Primary qHTS to identify gynecologic anti-cancer compounds using libraries of approved drugs and bioactive compounds (AID 1345084); details: Gynecologic cancer cell panel viability, ATPlite luminescence, 48 h; series mostly up to 57.5 µM; also: nearly all actives have a fitted effect of over 55% in size; also: potency is read from the fitted curve at half-maximal effect
How it was run: (§1)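 48 h compound exposure at 37 C, 5% CO2; five-point qHTS. ATPlite luminescence readout of cell ATP.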

[2] = test system: PA-1; experiment: as above; details: Gynecologic cancer cell panel viability, ATPlite luminescence, 48 h; series mostly up to 57.5 µM
How it was run: as §1

[3] = test system: Tov112D; experiment: as above; details: Gynecologic cancer cell panel viability, ATPlite luminescence, 48 h; series mostly up to 57.5 µM
How it was run: as §1

[4] = qHTS assay to identify inhibitors of the type 1 interferon - major histocompatibility complex class I in skeletal muscle: Counter screen cell viability and HiBit confirmation (AID 1347412); details: iHSKM muscle cells + IFN-b, HiBiT or CellTiter-Glo, 24 h; for activity change, negative = inhibition: at 45.9 µM (top of the series); also: potency is read from the fitted curve at half-maximal effect; as to activity change, negative = inhibition: % is scaled to controls: 0 for no effect and ±100 for the full control effect; as to all read-outs here: nearly all actives have a fitted effect of over 60% in size
How it was run: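 After 24 h with human IFN-beta (4 ng/ml) and compound titrations (top 46 uM final, 1:3, 12 points), HLA-B HiBit myoblasts were lysed for either Nano-Glo HiBiT luminescence or CellTiter Glo viability on paired plates.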

[5] = test system: Tov-21-G; experiment: Primary qHTS to identify gynecologic anti-cancer compounds using libraries of approved drugs and bioactive compounds (AID 1345084); details: Gynecologic cancer cell panel viability, ATPlite luminescence, 48 h; series mostly up to 57.5 µM; also: nearly all actives have a fitted effect of over 55% in size; also: potency is read from the fitted curve at half-maximal effect
How it was run: as §1

[6] = Drug repurposing screens with cells derived from glioblastoma tumor samples (AID 1345199); details: GBM patient neurospheres viability, ATP luminescence, 48 h; also: nearly all actives have a fitted effect of over 40% in size; also: potency is read from the fitted curve at half-maximal effect; as to activity, negative = cell killing: % is scaled to controls: 0 for no effect and ±100 for the full control effect
How it was run: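 Primary testing used CD133+ neurospheres from four GBM patients, seven concentrations, 48 h exposure and ATP-based viability; confirmation added three slower-growing patient lines.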

[7] = test system: SKOV3; experiment: Primary qHTS to identify gynecologic anti-cancer compounds using libraries of approved drugs and bioactive compounds (AID 1345084); details: Gynecologic cancer cell panel viability, ATPlite luminescence, 48 h; series mostly up to 57.5 µM; also: nearly all actives have a fitted effect of over 55% in size; also: potency is read from the fitted curve at half-maximal effect
How it was run: as §1

[8] = biological target: Nuclear receptor subfamily 1 group I member 2 (Rattus norvegicus) (UniProt Q9R1A7); experiment: qHTS assay for small molecule activators of the rat pregnane X receptor (rPXR) signaling pathway (AID 651751; call rule not given here; also: 0% is about no effect); details: rPXR reporter cells, luciferase (One-Glo), 24 h
Chain of Nuclear receptor subfamily 1 group I member 2 (Rattus norvegicus) (Q9R1A7 whole entry, looked up): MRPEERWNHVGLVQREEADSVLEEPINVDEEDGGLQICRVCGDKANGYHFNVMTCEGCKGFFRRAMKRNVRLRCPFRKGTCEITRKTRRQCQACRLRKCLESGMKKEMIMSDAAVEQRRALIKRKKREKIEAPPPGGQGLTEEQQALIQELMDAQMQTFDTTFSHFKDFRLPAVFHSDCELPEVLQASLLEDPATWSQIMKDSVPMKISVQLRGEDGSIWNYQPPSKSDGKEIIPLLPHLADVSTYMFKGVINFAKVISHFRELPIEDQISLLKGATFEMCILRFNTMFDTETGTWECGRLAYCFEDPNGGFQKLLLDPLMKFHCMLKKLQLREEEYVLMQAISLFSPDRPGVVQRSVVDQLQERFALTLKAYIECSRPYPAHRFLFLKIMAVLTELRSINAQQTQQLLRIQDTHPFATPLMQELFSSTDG

[9] = qHTS assay for small molecule activators of the human pregnane X receptor (PXR) signaling pathway (AID 720659; call rule not given here; also: 0% is about no effect)
[10] = at 45.9 µM (top of the series), tumour line B
[11] = at 45.9 µM (top of the series), tumour line D
[12] = at 46.1 µM (top of the series), tumour line C
[13] = at 46 µM (top of the series), tumour line A

## COc1ccc2c(Oc3ccc(NC(=O)c4c(C)n(CC(C)(C)O)n(-c5ccccc5)c4=O)nc3)ccnc2c1
[1]
  Potency: inactive
[2]
  Potency: 31.6 µM (active)
[3]
  Potency: inactive

## C=C1C(=O)[C@@]23C(CC[C@@H]1[C@H]2O)[C@@]12CO[C@]3(O)[C@@H](O)[C@@H]1C(C)(C)CC[C@@H]2O (stereo partly drawn)
[1]
  Potency: inactive
[3]
  Potency: inactive
[4]; HiBiT
  Potency: 8.83 µM (active)
[4]; Viability
  Potency: 35.2 µM (active)

## CC1CCC(C(=O)N(c2cc(C#CC(C)(C)C)sc2C(=O)O)C2CCC(O)CC2)CC1 (stereo not drawn)
[1]
  Potency: inactive
[2]
  Potency: inactive
[5]
  Potency: inactive
[3]
  Potency: inactive

## Cc1cccc(C)c1OCC(C)N (stereo not drawn)
[1]
  Potency: inactive
[2]
  Potency: inactive
[5]
  Potency: inactive
[3]
  Potency: inactive
[6]; [10]
  activity, negative = cell killing: -9.46%
[6]; [11]
  activity, negative = cell killing: 4.9%
[6]; [12]
  activity, negative = cell killing: 3.32%

## CC(=O)N(C)C1(c2ccccc2)CCN(CCC[C@]2(c3ccc(Cl)c(Cl)c3)CCCN(C(=O)c3ccccc3)C2)CC1
[7]
  Potency: 22.4 µM (active)

## CN1C[C@H]2c3ccccc3Oc3ccc(Cl)cc3[C@@H]2C1
[2]
  Potency: inactive
[5]
  Potency: inactive
[3]
  Potency: inactive
[6]; [10]
  activity, negative = cell killing: -17.5%
[6]; tumour line A
  Potency: 10 µM (active)

## CN(C)C1CCN(C(=O)c2ccc(NC(=O)Nc3nc(N4CCOCC4)nc(N4CCOCC4)n3)cc2)CC1
[1]
  Potency: 0.141 µM (active)
[7]
  Potency: 0.1 µM (active)

## NC(=O)c1ccc2nc(-c3ccc(Oc4ccc(Cl)cc4)cc3)[nH]c2c1
[2]
  Potency: 15.8 µM (active)
[3]
  Potency: inactive

## CN(C[C@@H]1COCCO1)S(=O)(=O)Nc1ccc2ccc3ncc(-c4cnn(C)c4)cc3c(=O)c2c1
[1]
  Potency: inactive
[5]
  Potency: 20 µM (active)

## Cc1ccc(Nc2cc(-c3cccc(N4C(=O)c5ccccc5C4=O)c3)ncn2)cc1NS(C)(=O)=O
[1]
  Potency: inactive
[7]
  Potency: inactive
[5]
  Potency: inactive
[3]
  Potency: inactive

## COc1ccc(C2Sc3ccccc3N(CCN(C)C)C(=O)C2OC(C)=O)cc1 (stereo not drawn)
[1]
  Potency: inactive
[2]
  Potency: inactive
[5]
  Potency: inactive
[3]
  Potency: inactive

## COc1cc2nc(-c3ccc(N4CCN(C)CC4)cc3)nc(NCCN3CCOCC3)c2cc1OC
[2]
  Potency: 15.8 µM (active)
[3]
  Potency: inactive

## CC(C)n1nc(-c2ccc3oc(N)nc3c2)c2c(N)ncnc21
[1]
  Potency: 0.316 µM (active)
[5]
  Potency: 0.316 µM (active)
[4]; HiBiT
  Potency: 0.0991 µM (active)

## COCCOc1nc(-c2ccc(Cl)c(Cl)c2)n(-c2ccc(NC(=O)CCl)cc2)n1
[1]
  Potency: inactive
[5]
  Potency: 5.62 µM (active)
[4]; HiBiT
  Potency: 3.52 µM (active)
[4]; Viability
  Potency: 7.87 µM (active)

## NC(=O)c1cccc2[nH]c(-c3ccc([C@H]4CCCN4)cc3F)nc12
[1]
  Potency: 14.1 µM (active)
[2]
  Potency: 12.6 µM (active)
[5]
  Potency: 14.1 µM (active)
[3]
  Potency: 12.6 µM (active)

## CNC1CCC(N(Cc2cccc(-c3ccncc3)c2)C(=O)c2sc3c(F)ccc(F)c3c2Cl)CC1 (stereo not drawn)
[7]
  Potency: inactive
[3]
  Potency: inactive
[4]; HiBiT
  activity change, negative = inhibition: -27.3%

## CN1CCN(CCOc2cc(OC3CCOCC3)c3c(Nc4c(Cl)ccc5c4OCO5)ncnc3c2)CC1
[7]
  Potency: 3.55 µM (active)
[5]
  Potency: 2.24 µM (active)
[3]
  Potency: inactive

## NS(=O)(=O)c1cccc2c1C(=O)c1cccc(O)c1C2=O
[4]; HiBiT
  Potency: 0.557 µM (active)
[4]; Viability
  Potency: 0.496 µM (active)

## Cc1cccc(Nc2nc(-c3ccncc3)cs2)c1
[5]
  Potency: inactive

## CC(C(=O)O)c1ccc(-c2ccccc2)c(F)c1 (stereo not drawn)
[6]; at 20 µM (top of the series), tumour line C
  activity, negative = cell killing: -24.7%
[6]; at 21.2 µM (top of the series), tumour line B
  activity, negative = cell killing: -12.6%
[6]; at 21.2 µM (top of the series), tumour line D
  activity, negative = cell killing: -11%
[6]; at 21.3 µM (top of the series), tumour line A
  activity, negative = cell killing: -20.3%

## CC1(C)O[C@H]2C[C@@H]3[C@H]4CCC5=CC(=O)C=C[C@]5(C)[C@@]4(F)[C@@H](O)C[C@]3(C)[C@]2(C(=O)CO)O1
[6]; [10]
  activity, negative = cell killing: -4.78%
[6]; [11]
  activity, negative = cell killing: 5.68%
[6]; [13]
  activity, negative = cell killing: -11.2%
[6]; [12]
  activity, negative = cell killing: 3.17%

## CC(C)(C)C(=O)Oc1ccc2c(c1)nc(NC(=O)c1cccc([N+](=O)[O-])c1)n2CCCO
[4]; Viability
  activity change, negative = inhibition: -3.08%

## CC1(C)CCC2=C(O1)c1ccccc1C(=O)C2=O
[4]; HiBiT
  Potency: 22.2 µM (active)
[4]; Viability
  Potency: 24.9 µM (active)

## CCOC(=O)O[C@]1(C(=O)OCCl)CC[C@@H]2[C@H]3CCC4=CC(=O)C=C[C@]4(C)[C@@H]3[C@@H](O)C[C@@]21C
[6]; [10]
  activity, negative = cell killing: -4.15%
[6]; [11]
  activity, negative = cell killing: 8.73%
[6]; [13]
  activity, negative = cell killing: -8.19%
[6]; [12]
  activity, negative = cell killing: 1.62%

## COc1ccc(-c2nc(N3CCOCC3)c3sc(CN(C)c4ncc(C(=O)NO)cn4)cc3n2)cn1
[4]; HiBiT
  Potency: 0.0279 µM (active)

## Cc1ccc(C(=O)Nc2cccc(C(F)(F)F)c2)cc1Nc1nc(-c2cccnc2)nc2c1cnn2C
[4]; HiBiT
  activity change, negative = inhibition: -9.48%
[4]; Viability
  activity change, negative = inhibition: -7.92%

## CO[C@H]1C(=O)[C@]2(C)[C@@H](OC)C[C@H]3OC[C@@]3(OC(C)=O)[C@H]2[C@H](OC(=O)c2ccccc2)[C@]2(O)C[C@H](OC(=O)[C@H](O)[C@@H](NC(=O)OC(C)(C)C)c3ccccc3)C(C)=C1C2(C)C
[4]; Viability
  activity change, negative = inhibition: -18.6%

## Oc1ccc(C2CCN(c3ccnc4ccccc34)CC2)cc1O
[4]; Viability
  activity change, negative = inhibition: -0.0528%

## O=c1cc(-c2ccccc2)oc2cc(O)cc(O)c12
[8]
  max response: -2.91%

## O=c1c(O)c(-c2ccc(O)cc2)oc2cc(O)cc(O)c12
[8]
  max response: 0.424% and -1.67%

## CN1[C@@H]2CCC[C@@H]1CC(NC(=O)c1nn(C)c3ccccc13)C2 (stereo partly drawn)
[6]; [10]
  activity, negative = cell killing: 0.357%
[6]; [11]
  activity, negative = cell killing: 2.65%
[6]; [12]
  activity, negative = cell killing: -11.6%
[6]; tumour line A
  Potency: 12.6 µM (active)

## O=C1c2ccccc2-[n+]2ccc3c([nH]c4ccccc43)c21
[4]; HiBiT
  Potency: 1.57 µM (active)
[4]; Viability
  Potency: 2.22 µM (active)

## O=C(O)c1cc(O)c2c(c1)C(=O)c1cccc(O)c1C2=O
[8]
  max response: -2.8%
[9]
  outcome: inactive

## O=C1C(Cl)=C(NCCN2CCOCC2)C(=O)c2ncccc21
[4]; HiBiT
  Potency: 5.57 µM (active)
[4]; Viability
  Potency: 5.57 µM (active)

## O=C(Nc1cccc(Br)c1)c1cccc(S(=O)(=O)N2CCCCCC2)c1
[5]
  Potency: inactive
[3]
  Potency: inactive

## NC[C@@H]1O[C@@H](O[C@H]2[C@@H](O)[C@H](O[C@@H]3[C@@H](O)[C@@H](N)C[C@H](N)[C@H]3O[C@H]3O[C@H](CN)[C@@H](O)[C@@H](O)[C@H]3N)O[C@H]2CO)[C@H](N)[C@@H](O)[C@@H]1O
[6]; [10]
  activity, negative = cell killing: 5.16%
[6]; [11]
  activity, negative = cell killing: 4.28%
[6]; [13]
  activity, negative = cell killing: -29.1%
[6]; [12]
  activity, negative = cell killing: 9.32%
